# Records with an inconclusive call do not appear. A call without a number means that no potency is given here. Active and inactive are the calls of the source. The call rests on the fitted dose curve; in most records, active means well fitted curve in the direction sought with a large enough effect; inconclusive means small, poorly fitted or top-dose-only effect, or another doubt; inactive means no such curve, though single readings can be large; an effect the other way counts as inactive or inconclusive.
# Key:
# [1] = target: Calcium and integrin-binding protein 1 (Homo sapiens) (UniProt Q99828); assay: Primary qHTS for Identification of Calcium Integrin Binding Protein 1 (CIB1) Competitor (AID 1508620);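 further: GST tagged CIB1 binding a fluorescein labelled alphaIIb integrin peptide tracer; top concentration of the series differs between compounds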
# Method in brief: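 Fluorescence polarization competition: GST-tagged CIB1 (1 uM final) preincubated with compound 15 min at room temperature, then FITC-labelled alphaIIb peptide (100 nM final) added. After 15 min at room temperature, polarization read at Ex 480/Em 540.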
# [2] = target: Tyrosine-protein kinase Yes (Homo sapiens) (UniProt P07947); assay: qHTS for small molecule inhibitors of Yes1 kinase: Primary Screen (AID 686947); further: potency means the concentration at half of the fitted maximal effect; nearly all actives have a fitted effect of over 60% in size
# Method in brief: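 ADP-Glo luminescence readout; final 4 nM Yes1, 0.1 mM ATP, 0.3 mg/mL poly(E4Y), Tris pH 7.5, MgCl2, DTT, Brij-35. 20 min compound preincubation, 60 min reaction at RT. Normalized to DMSO wells with and without enzyme.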
# [3] = qHTS for small molecule inhibitors of Yes1 kinase: Counter Assay (AID 686950);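 further: no kinase present so only ADP-Glo detection of a fixed ADP amount is tested; luminescence from ADP-Glo reporting ADP in a fixed ATP and ADP mixture; series mostly up to about 77 µM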
# Method in brief: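 Enzyme-free detection counter-screen: compounds preincubated 20 min in buffer, then 0.08 mM ATP plus 0.02 mM ADP added for 60 min at room temperature; ADP-Glo luminescence. Buffer 50 mM Tris pH 7.5, 10 mM MgCl2, 150 mM NaCl; normalized to ATP+ADP and ATP-only controls.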
# [4] = target: N-terminal Xaa-Pro-Lys N-methyltransferase 1 (Homo sapiens) (UniProt Q9BV86); assay: Confirmatory qHTS for Inhibitors of N-terminal methyltransferase 1 (NTMT1): MTaseGlo Assay (AID 1645874); further: nearly all actives have a fitted effect of over 65% in size; further: potency means the concentration at half of the fitted maximal effect;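 on activity change, negative = inhibition: luminescence from SAH made as NTMT1 methylates SPKRIA peptide using SAM; series mostly up to about 100 µM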
# Method in brief: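 Compounds are incubated with 125 nM NTMT1 and 100 uM SAM for 15 min before the SPKRIA peptide (1 uM) starts a 30 min room-temperature methylation. SAH is measured by coupled luciferase luminescence and curves fitted to a Hill equation.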
# [5] = target: Rap guanine nucleotide exchange factor 3 (Homo sapiens) (UniProt O95398); assay: Confirmatory qHTS for antagonist of cAMP-regulated guanine nucleotide exchange factor 3 (EPAC1) (AID 1645880); further: nearly all actives have a fitted effect of over 55% in size
# Method in brief: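 Nucleotide exchange uses 100 nM EPAC1, 250 nM RAP1B-BODIPY-GDP and 50 uM GDP, with compounds in a concentration-titration series. After 5 min at room temperature, fluorescence (480 nm ex/540 nm em) is read every 5 min for 30 min. Data are normalized to control ATA and DMSO.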
# [6] = target: Rap guanine nucleotide exchange factor 3 (Homo sapiens) (UniProt O95398); assay: Confirmatory qHTS for agonist of cAMP-regulated guanine nucleotide exchange factor 3 (EPAC1) (AID 1645881);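 further: EPAC1 catalysed release of BODIPY-GDP from Rap1B seen as fluorescence loss; nearly all actives have a fitted effect of over 75% in size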
# [7] = target: Rap guanine nucleotide exchange factor 4 (Homo sapiens) (UniProt Q8WZA2); assay: Confirmatory qHTS for agonist of cAMP-regulated guanine nucleotide exchange factor 4 (EPAC2) (AID 1645884);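 further: nucleotide exchange releases bodipy-GDP from Rap1 and this lowers its fluorescence; nearly all actives have a fitted effect of over 65% in size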
# [8] = target: Rap guanine nucleotide exchange factor 4 (Homo sapiens) (UniProt Q8WZA2); assay: Confirmatory qHTS for antagonist of cAMP-regulated guanine nucleotide exchange factor 4 (EPAC2) (AID 1645885); further: nearly all actives have a fitted effect of over 25% in size; further: potency means the concentration at half of the fitted maximal effect
# [9] = target: Rap guanine nucleotide exchange factor 3 (Homo sapiens) (UniProt O95398); assay: Counterscreen qHTS for agonist of cAMP-regulated guanine nucleotide exchange factor 3 (EPAC1) (AID 1645889); further: nearly all actives have a fitted effect of over 40% in size
# Method in brief: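 Rap1B–BODIPY-GDP (250 nM) with 50 uM GDP; compounds pin-transferred to 9.74 nM–152 uM final (activator) or from 7.32 nM upwards (inhibitor). Fluorescence Ex/Em 480/540 nm read at 5 and 30 min, then after adding cAMP or buffer, at room temperature.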
# N-terminal Xaa-Pro-Lys N-methyltransferase 1 (Homo sapiens), sequence (Q9BV86 whole entry, looked up): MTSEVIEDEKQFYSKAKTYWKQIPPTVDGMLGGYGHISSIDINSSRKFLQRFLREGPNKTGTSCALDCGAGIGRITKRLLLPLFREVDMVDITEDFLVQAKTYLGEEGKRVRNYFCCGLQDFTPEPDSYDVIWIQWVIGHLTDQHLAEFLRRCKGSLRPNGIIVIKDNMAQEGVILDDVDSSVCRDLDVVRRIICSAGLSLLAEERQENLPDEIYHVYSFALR
# Rap guanine nucleotide exchange factor 4 (Homo sapiens), sequence (Q8WZA2 whole entry, looked up): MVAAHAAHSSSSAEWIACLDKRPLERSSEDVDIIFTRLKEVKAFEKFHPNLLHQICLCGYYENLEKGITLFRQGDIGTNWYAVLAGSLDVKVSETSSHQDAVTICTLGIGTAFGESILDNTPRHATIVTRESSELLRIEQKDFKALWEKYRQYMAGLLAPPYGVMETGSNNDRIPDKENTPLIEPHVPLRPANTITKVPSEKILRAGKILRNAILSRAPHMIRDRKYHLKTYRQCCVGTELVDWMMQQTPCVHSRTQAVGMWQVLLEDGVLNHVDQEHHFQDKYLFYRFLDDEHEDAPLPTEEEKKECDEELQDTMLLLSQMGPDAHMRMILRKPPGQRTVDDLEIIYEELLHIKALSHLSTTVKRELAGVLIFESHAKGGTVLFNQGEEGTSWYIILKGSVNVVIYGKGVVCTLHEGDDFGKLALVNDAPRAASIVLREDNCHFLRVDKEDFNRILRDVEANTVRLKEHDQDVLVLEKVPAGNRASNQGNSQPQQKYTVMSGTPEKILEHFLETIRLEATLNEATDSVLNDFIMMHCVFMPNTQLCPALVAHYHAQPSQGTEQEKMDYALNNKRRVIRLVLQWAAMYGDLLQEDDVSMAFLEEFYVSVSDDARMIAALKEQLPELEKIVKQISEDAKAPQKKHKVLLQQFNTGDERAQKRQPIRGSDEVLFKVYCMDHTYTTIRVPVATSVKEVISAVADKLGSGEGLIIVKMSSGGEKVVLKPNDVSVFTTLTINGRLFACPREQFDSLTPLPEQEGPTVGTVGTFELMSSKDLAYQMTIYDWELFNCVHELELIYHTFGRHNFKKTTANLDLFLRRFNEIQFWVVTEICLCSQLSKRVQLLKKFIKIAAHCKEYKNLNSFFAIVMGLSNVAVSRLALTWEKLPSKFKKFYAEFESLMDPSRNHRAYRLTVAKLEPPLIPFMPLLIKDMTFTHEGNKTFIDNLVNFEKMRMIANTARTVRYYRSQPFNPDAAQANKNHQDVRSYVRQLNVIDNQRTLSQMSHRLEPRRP
# Calcium and integrin-binding protein 1 (Homo sapiens), sequence (Q99828 whole entry, looked up): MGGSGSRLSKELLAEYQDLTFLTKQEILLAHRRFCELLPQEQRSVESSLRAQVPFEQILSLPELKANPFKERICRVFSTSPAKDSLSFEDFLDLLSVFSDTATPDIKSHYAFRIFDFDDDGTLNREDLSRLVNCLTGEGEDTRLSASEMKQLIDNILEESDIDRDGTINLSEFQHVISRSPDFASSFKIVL
# Rap guanine nucleotide exchange factor 3 (Homo sapiens), sequence (O95398 whole entry, looked up): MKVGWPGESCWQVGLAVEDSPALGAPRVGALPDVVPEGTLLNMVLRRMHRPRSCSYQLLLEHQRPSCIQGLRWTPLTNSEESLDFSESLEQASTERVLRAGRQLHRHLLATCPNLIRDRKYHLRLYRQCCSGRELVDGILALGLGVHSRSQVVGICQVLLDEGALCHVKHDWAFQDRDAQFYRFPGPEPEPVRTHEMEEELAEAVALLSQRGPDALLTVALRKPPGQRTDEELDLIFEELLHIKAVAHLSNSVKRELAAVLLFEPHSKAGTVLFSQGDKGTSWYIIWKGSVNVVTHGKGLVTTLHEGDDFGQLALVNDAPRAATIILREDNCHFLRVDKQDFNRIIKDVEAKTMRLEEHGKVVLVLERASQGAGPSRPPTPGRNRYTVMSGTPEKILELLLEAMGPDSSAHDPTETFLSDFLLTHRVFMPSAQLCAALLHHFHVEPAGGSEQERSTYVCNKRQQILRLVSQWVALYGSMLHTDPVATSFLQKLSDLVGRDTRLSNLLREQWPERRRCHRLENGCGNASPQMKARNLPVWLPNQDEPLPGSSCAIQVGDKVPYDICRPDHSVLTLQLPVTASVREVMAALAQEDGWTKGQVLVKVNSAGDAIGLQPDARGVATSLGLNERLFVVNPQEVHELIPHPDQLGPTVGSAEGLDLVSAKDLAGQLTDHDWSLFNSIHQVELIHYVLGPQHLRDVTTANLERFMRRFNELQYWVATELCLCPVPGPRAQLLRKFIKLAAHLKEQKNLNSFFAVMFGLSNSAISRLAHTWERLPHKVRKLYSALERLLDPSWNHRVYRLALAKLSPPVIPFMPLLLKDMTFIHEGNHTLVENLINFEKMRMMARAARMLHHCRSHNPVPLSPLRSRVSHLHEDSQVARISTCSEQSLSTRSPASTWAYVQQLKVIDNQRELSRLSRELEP
# Tyrosine-protein kinase Yes (Homo sapiens), sequence (P07947 whole entry, looked up): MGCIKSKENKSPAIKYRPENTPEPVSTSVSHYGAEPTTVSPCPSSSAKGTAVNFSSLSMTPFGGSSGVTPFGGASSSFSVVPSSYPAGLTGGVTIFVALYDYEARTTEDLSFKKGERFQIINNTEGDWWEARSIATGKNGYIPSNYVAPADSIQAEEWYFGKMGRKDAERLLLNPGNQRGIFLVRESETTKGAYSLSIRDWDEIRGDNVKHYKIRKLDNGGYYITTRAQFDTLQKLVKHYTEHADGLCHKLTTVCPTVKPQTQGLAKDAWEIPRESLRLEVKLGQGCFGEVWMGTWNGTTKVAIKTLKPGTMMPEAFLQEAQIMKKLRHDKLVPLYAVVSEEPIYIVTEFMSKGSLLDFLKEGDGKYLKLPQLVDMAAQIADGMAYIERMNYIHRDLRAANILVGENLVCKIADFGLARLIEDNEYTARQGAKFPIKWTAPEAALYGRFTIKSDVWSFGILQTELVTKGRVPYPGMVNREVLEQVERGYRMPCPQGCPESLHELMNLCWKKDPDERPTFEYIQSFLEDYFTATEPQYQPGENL
smiles,measurement,setting,value
O=C(O)c1ccc(CSc2nnc(-c3ccc([S+](=O)([O-])N4CCCC4)cc3)n2-c2ccccc2)cc1,Potency,[1],inactive
O=C1c2ccccc2C(=O)N1c1cccc(Cl)c1,Potency,[1],inactive
O=C1Nc2ccc(C(=O)c3ccco3)cc2/C1=C/c1cc(Cl)c(O)c(Cl)c1,Potency,[2],0.463 µM (active)
same,outcome,[3],inactive
same,Potency,[1],inactive
same,Potency,[4],2.4 µM (active)
c1cncc(-c2ccc3ncnc(NCc4cccs4)c3c2)c1,Potency,[1],inactive
same,Potency,[4],39.8 µM (active)
CCC(=O)NC(c1cccs1)c1cc(Cl)c2ccccc2c1O (stereo not drawn),Potency,[1],inactive
same,Potency,[5],inactive
same,outcome,[6],inactive
same,activation,[7],0.826% [at 17.1 µM] (inactive)
same,"activity change, negative = inhibition",[8],-13.9% [at 12.7 µM] (inactive)
same,activation,[9],29.3% [at 30.8 µM] (inactive)
COc1cc(Nc2nc(-c3ccncc3)nc3ccccc23)ccc1N1CCN(C)CC1,Potency,[1],inactive
same,Potency,[4],17 µM (active)
COc1ccc(N2C(=O)c3ccccc3C2=O)cc1,Potency,[1],inactive
same,Potency,[5],inactive
same,outcome,[6],inactive
same,outcome,[7],inactive
same,Potency,[8],inactive
same,outcome,[9],inactive
O=C(NCCc1ccccc1)C1CCN(c2nc(-c3ccc(Br)cc3)cs2)CC1,Potency,[1],inactive
same,Potency,[4],inactive
COc1ccc(C2=Nn3c(nnc3-c3ccccc3F)SC2)cc1OC1CCCC1,Potency,[1],inactive
same,Potency,[4],24.5 µM (active)
CC(=O)NC(c1cccs1)c1cc(Cl)c2ccccc2c1O (stereo not drawn),Potency,[1],inactive
same,Potency,[5],inactive
same,outcome,[6],inactive
same,outcome,[7],inactive
same,Potency,[8],12 µM (active)
Cc1nc(C)c(-c2ccc3ncnc(NCc4ncc[nH]4)c3c2)s1,Potency,[1],inactive
same,Potency,[4],39.8 µM (active)

# Reference: PubChem BioAssay (NCATS)
